Assay in all cases: DAPPL (digital affinity profiling via proximity ligation, sequencing); 10 mM Tris-HCl pH 7.5, 50 mM NaCl, 1 mM DTT, 4% glycerol, room temperature, 30 min; GST-TFs on glutathione beads, 16-mer random dsDNA library, 0.1% formaldehyde crosslink after washing; high values mean tight binding
Settings in all cases: protein: recombinant; tags: N-terminal GST; dsDNA, one strand shown

In one assay the target is T1, FLI1 (Homo sapiens, UniProt Q01543 1-452).
T1 sequence: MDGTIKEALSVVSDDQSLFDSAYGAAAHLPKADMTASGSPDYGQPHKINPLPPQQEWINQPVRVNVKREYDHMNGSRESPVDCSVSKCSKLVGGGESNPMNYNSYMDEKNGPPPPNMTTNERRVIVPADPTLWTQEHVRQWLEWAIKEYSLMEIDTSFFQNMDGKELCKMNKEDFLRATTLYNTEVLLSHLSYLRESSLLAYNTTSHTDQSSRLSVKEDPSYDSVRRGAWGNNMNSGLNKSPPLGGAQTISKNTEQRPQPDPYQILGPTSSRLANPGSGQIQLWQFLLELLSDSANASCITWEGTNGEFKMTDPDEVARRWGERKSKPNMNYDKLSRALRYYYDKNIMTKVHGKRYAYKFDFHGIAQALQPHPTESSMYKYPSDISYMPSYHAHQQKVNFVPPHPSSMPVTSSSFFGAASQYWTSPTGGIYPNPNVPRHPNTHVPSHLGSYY
Put shortly: (§1)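 Beads coated with glutathione captured GST-fused human transcription factors that had been expressed in yeast, and the factors were then given DNA barcodes and pooled with a tag-only sample. The pools were incubated with 200 nmole of a random double-stranded 16-mer DNA library in Tris/NaCl/DTT/glycerol buffer for 30 min at room temperature, washed, crosslinked with 0.1% formaldehyde and proximity-ligated with BsaI/T4 ligase at 37 °C for 1 h. PCR amplification and Illumina NextSeq500 sequencing came last. Binding signal is each hexamer's read frequency for a factor divided by its frequency for the tag-only sample.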

The target of the next assay is T2, ELK1 (Homo sapiens, UniProt P19419 1-428).
T2 sequence: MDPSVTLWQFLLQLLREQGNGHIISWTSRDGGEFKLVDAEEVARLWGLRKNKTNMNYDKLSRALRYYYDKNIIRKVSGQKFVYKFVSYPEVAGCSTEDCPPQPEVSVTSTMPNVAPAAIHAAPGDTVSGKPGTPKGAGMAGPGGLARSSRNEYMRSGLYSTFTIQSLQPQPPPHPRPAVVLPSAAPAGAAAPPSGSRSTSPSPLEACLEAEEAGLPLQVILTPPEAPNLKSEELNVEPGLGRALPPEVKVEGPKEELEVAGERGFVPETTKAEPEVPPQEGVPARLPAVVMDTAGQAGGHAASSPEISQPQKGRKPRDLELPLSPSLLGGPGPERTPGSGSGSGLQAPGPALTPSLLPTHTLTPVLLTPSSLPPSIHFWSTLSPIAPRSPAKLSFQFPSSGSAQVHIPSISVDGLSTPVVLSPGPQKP
The procedure, abridged:
as §1

In another assay the target is ELF1 (Homo sapiens, UniProt P32519 1-619). The procedure, abridged:
as §1

Another assay deals with ETV5 (Homo sapiens, UniProt P41161 1-510). The procedure, abridged:
as §1

Another assay addresses T3, SPIC (Homo sapiens, UniProt Q8N5J4 1-248).
T3 sequence: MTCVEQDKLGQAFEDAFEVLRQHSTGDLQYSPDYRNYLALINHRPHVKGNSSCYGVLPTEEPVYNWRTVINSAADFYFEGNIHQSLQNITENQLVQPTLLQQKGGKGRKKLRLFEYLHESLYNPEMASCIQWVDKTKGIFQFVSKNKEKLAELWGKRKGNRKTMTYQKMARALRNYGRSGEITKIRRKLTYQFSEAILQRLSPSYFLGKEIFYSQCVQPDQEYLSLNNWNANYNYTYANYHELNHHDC
Put shortly: as §1

For another assay, the target named is ETV1 (Homo sapiens, UniProt P50549 1-477). The procedure, abridged:
as §1

The next assay has as its target T4, ETV3L (Homo sapiens, UniProt Q6ZN32 1-361).
T4 sequence: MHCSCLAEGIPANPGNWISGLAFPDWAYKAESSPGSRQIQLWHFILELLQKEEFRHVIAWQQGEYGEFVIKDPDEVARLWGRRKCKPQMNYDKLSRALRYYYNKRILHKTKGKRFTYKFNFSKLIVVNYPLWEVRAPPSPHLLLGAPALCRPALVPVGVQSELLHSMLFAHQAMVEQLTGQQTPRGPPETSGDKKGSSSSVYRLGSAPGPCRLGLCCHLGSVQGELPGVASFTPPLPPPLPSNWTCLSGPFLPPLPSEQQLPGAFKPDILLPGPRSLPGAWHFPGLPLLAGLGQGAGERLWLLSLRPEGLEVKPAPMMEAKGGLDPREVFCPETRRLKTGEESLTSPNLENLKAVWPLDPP
The procedure, abridged:
as §1

For another assay, the target named is T5, ETS2 (Homo sapiens, UniProt P15036 1-469).
T5 sequence: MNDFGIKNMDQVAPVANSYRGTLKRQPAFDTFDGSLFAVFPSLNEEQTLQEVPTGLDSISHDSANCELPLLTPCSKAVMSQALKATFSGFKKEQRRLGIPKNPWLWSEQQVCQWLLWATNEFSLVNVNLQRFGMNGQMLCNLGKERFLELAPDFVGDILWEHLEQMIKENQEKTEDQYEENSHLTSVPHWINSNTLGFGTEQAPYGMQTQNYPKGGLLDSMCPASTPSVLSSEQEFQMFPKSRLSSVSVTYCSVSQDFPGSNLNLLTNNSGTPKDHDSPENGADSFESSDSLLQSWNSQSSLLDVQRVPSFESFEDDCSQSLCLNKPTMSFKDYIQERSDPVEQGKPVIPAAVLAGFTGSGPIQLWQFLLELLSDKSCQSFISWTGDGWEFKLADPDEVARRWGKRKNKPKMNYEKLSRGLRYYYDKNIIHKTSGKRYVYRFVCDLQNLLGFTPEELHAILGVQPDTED
Put shortly:
as §1

In another assay the target is T6, ETV3 (Homo sapiens, UniProt P41162-2 1-143).
T6 sequence: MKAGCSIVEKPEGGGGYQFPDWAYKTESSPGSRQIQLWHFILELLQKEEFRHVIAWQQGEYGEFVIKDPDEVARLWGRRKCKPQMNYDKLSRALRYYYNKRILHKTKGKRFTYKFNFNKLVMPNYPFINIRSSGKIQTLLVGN
Put shortly: as §1

ETV5, sequence (P41161 whole entry): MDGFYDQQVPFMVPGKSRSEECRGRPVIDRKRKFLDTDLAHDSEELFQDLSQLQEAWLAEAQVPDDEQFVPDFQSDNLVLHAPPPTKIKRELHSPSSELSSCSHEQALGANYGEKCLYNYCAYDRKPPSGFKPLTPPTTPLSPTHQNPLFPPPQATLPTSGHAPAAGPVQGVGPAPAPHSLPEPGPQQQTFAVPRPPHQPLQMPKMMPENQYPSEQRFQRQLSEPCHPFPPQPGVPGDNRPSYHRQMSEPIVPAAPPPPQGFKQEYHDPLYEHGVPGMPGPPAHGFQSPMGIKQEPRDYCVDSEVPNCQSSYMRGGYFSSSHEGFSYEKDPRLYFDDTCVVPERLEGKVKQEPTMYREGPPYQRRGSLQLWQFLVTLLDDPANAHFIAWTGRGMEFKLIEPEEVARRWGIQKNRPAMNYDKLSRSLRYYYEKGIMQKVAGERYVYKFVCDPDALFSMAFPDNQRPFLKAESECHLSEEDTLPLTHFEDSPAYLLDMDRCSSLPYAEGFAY
ELF1, sequence (P32519 whole entry): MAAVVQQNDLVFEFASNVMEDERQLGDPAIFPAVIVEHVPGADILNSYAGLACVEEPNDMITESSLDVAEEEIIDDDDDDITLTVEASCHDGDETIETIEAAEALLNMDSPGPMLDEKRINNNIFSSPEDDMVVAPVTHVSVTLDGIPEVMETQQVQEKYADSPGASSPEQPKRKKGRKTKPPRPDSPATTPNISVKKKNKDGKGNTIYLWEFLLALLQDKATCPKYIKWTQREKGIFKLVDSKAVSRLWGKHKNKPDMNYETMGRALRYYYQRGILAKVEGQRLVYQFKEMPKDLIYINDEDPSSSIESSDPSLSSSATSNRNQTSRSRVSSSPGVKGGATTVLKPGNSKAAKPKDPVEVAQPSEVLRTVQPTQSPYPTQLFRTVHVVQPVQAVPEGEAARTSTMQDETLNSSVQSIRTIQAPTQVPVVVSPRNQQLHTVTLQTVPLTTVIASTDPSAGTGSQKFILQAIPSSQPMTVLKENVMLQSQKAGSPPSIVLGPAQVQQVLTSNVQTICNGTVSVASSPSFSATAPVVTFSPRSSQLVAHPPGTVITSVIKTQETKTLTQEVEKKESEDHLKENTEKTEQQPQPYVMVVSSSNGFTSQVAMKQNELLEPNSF
ETV1, sequence (P50549 whole entry): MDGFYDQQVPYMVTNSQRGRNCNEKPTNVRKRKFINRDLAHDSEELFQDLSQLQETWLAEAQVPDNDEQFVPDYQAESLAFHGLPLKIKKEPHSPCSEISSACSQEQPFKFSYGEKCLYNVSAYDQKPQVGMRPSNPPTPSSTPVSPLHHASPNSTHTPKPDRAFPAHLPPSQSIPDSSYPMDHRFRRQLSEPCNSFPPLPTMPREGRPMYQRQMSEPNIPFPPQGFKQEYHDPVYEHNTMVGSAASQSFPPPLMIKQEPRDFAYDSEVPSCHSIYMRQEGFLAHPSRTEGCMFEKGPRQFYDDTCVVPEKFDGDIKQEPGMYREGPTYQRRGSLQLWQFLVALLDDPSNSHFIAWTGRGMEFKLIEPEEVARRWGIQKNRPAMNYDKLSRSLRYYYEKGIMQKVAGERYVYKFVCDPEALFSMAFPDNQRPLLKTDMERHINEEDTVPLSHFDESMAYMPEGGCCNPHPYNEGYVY

As to GTTGTA, the binding signal in the assay with FLI1 was 1.01 fold enrichment (6-mer frequency, TF over GST control); in the assay with ELK1, 1.07 fold enrichment (6-mer frequency, TF over GST control); with ELF1 it was 1.01 fold enrichment (6-mer frequency, TF over GST control); in the assay with ETV5, 1.08 fold enrichment (6-mer frequency, TF over GST control); in the assay with SPIC it was 1.01 fold enrichment (6-mer frequency, TF over GST control); with ETV1 it was 1.01 fold enrichment (6-mer frequency, TF over GST control). For the same sequence, the binding signal with ETV3L was 1.07 fold enrichment (6-mer frequency, TF over GST control); with ETS2 it was 1.03 fold enrichment (6-mer frequency, TF over GST control); in the assay with ETV3, 1.01 fold enrichment (6-mer frequency, TF over GST control).

These data come from publication PMC7862700, “An all-to-all approach to the identification of sequence-specific readers for epigenetic DNA modifications on cytosine”.
